From ChEMBL document CHEMBL1961873, “Compounds: GSK PKIS; Assays: Nanosyn kinase panel” (2012) come the findings set out here.

For assay [1], the target named is Protein kinase C gamma type (Homo sapiens) (UniProt P05129). The conditions noted are these: at 1 µM.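 Further: each value is an averaged percent inhibition of the enzyme.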
The target in assay [2] is T1, Protein kinase C iota type (Homo sapiens) (UniProt P41743).
T1 sequence (whole entry): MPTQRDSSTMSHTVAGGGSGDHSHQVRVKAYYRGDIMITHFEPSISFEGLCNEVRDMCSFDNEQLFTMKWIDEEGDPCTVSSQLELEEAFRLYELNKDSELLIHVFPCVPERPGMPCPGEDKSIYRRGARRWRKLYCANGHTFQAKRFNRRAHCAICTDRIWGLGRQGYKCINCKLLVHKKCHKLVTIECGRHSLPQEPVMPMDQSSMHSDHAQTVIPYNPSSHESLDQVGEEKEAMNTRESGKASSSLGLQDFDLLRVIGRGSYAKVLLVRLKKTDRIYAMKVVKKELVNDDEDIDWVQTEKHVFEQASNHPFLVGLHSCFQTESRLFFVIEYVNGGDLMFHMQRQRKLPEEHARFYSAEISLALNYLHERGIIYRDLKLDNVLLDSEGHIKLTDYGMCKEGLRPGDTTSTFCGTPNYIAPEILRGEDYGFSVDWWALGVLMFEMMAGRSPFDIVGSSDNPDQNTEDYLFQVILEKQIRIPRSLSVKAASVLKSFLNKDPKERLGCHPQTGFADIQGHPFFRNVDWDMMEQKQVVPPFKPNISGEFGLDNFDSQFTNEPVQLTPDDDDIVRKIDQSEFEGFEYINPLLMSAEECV
The conditions noted are these: at 0.1 µM.

Assay [3] deals with T1, Protein kinase C iota type (Homo sapiens). The conditions noted are these: at 1 µM.
The target of assay [4] is Protein kinase C theta type (Homo sapiens) (UniProt Q04759). The conditions noted are these: at 0.1 µM.
Sequence of Protein kinase C theta type (Homo sapiens) (Q04759 whole entry, looked up): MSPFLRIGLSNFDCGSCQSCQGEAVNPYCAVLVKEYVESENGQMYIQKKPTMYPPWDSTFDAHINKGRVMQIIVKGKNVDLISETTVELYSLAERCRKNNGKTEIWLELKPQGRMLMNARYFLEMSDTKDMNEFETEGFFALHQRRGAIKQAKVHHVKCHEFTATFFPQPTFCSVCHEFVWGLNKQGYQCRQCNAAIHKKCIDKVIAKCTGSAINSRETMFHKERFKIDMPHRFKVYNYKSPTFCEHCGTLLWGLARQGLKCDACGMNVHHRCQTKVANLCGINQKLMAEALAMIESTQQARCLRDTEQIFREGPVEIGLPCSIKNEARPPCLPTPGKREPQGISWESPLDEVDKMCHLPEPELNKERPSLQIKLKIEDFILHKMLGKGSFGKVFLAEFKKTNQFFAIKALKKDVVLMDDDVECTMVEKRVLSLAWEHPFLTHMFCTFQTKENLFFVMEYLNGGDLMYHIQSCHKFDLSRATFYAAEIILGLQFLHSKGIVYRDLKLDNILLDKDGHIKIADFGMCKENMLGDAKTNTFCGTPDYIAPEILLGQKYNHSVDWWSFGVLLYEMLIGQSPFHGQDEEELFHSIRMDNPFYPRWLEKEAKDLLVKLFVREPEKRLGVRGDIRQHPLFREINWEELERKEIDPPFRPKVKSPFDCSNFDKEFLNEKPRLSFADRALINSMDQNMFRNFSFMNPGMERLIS
For assay [5] the target is unchanged. The conditions noted are these: at 1 µM.
For assay [6], the target named is Protein kinase C beta type (Homo sapiens) (UniProt P05771). The settings on record: at 0.1 µM.
Sequence of Protein kinase C beta type (Homo sapiens) (P05771 2-671 limits assumed): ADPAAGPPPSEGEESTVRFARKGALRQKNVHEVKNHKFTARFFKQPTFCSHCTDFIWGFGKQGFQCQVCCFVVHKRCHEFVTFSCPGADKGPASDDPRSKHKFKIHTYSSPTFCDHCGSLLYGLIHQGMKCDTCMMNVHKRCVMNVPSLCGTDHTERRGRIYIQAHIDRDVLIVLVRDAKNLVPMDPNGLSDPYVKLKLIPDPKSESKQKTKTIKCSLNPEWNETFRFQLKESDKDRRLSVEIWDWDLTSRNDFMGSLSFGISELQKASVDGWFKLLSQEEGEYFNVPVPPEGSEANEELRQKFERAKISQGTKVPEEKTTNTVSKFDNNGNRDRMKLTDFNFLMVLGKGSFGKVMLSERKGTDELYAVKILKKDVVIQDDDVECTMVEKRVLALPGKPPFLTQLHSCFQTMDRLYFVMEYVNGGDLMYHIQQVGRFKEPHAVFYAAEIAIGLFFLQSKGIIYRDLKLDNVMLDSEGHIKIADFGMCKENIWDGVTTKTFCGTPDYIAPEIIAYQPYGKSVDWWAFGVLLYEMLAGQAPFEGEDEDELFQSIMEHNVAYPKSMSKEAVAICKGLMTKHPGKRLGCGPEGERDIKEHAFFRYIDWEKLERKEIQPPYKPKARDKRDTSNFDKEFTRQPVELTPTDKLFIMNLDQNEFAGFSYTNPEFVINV
Assay [7] has the same target. The settings on record: at 1 µM.
The target in assay [8] is T2, Serine/threonine-protein kinase D1 (Homo sapiens) (UniProt Q15139).
T2 sequence (whole entry): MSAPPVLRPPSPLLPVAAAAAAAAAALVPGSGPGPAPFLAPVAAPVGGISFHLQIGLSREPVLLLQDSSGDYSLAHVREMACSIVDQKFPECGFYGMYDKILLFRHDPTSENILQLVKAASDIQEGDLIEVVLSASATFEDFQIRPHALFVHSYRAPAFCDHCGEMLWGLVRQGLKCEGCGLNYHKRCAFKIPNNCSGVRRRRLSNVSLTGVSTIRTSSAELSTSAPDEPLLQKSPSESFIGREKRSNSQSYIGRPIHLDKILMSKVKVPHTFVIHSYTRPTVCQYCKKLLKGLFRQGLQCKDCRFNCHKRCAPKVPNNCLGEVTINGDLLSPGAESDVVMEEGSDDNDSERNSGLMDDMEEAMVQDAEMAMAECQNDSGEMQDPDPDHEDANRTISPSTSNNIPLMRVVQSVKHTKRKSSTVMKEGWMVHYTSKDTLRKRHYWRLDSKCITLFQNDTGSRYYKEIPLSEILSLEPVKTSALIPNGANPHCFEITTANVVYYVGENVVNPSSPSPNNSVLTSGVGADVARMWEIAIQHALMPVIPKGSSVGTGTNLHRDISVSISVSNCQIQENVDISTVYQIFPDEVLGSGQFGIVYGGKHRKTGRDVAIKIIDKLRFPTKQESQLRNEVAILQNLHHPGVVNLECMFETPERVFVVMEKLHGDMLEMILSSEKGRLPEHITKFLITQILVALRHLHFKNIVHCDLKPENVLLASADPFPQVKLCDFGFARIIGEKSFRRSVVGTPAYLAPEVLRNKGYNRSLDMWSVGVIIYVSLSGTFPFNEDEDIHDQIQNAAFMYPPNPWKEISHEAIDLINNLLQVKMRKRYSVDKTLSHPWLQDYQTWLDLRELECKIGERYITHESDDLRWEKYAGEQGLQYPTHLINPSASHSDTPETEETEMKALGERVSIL
The conditions noted are these: at 0.1 µM.

Assay [9] concerns the target T2, Serine/threonine-protein kinase D1 (Homo sapiens). The settings on record: at 1 µM.
Assay [10] addresses T3, Serine/threonine-protein kinase D2 (Homo sapiens) (UniProt Q9BZL6).
T3 sequence (whole entry): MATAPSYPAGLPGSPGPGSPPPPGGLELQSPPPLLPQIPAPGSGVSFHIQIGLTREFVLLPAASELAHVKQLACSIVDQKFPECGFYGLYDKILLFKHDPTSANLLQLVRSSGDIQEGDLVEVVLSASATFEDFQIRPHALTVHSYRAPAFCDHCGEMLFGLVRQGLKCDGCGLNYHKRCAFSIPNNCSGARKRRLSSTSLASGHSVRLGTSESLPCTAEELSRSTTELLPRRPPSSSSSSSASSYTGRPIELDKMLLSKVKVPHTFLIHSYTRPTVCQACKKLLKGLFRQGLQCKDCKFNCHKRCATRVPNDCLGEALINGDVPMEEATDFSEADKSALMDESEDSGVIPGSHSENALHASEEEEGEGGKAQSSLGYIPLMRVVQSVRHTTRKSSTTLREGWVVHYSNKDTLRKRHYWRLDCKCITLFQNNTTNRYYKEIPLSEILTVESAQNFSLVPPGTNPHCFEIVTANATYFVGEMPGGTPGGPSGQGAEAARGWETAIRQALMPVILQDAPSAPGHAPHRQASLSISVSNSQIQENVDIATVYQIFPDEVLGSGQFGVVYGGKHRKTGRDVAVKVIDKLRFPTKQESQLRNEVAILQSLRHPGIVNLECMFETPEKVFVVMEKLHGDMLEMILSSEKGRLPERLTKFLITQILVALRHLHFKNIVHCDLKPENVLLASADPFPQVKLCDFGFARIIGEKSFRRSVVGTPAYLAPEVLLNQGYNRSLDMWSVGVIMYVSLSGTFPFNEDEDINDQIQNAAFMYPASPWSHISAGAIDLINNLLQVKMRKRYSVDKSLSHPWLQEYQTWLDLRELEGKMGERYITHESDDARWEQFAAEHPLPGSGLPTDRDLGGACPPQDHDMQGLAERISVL
The settings on record: at 0.1 µM.

For assay [11], the target named is T3, Serine/threonine-protein kinase D2 (Homo sapiens). The conditions noted are these: at 1 µM.
Assay [12] deals with T4, Serine/threonine-protein kinase D3 (Homo sapiens) (UniProt O94806).
T4 sequence (whole entry): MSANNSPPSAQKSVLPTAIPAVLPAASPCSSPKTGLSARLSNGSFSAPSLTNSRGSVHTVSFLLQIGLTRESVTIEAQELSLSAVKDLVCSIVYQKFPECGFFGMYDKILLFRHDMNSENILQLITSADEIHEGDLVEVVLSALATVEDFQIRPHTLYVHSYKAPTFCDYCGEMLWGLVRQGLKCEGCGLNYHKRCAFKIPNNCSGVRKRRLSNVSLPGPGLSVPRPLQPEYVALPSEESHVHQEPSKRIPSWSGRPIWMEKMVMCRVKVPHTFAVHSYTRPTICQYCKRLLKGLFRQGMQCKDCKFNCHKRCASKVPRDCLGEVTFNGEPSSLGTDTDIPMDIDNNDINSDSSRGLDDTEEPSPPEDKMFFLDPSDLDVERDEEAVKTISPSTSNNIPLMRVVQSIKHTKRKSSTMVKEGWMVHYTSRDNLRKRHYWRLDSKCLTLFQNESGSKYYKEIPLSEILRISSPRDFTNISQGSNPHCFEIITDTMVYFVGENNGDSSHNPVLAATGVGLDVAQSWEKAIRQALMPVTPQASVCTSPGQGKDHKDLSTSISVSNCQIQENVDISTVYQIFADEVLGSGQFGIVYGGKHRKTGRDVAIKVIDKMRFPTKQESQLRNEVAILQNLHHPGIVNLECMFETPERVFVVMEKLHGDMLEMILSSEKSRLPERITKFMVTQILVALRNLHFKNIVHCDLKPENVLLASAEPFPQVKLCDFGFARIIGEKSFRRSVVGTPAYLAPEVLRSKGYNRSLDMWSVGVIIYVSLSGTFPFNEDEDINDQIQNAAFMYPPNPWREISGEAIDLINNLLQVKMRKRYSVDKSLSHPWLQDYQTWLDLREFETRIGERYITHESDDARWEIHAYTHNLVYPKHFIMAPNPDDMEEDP
The settings on record: at 0.1 µM.

Assay [13] deals with T4, Serine/threonine-protein kinase D3 (Homo sapiens). The settings on record: at 1 µM.
The target of assay [14] is T5, cGMP-dependent protein kinase 1 (Homo sapiens) (UniProt Q13976).
T5 sequence (whole entry): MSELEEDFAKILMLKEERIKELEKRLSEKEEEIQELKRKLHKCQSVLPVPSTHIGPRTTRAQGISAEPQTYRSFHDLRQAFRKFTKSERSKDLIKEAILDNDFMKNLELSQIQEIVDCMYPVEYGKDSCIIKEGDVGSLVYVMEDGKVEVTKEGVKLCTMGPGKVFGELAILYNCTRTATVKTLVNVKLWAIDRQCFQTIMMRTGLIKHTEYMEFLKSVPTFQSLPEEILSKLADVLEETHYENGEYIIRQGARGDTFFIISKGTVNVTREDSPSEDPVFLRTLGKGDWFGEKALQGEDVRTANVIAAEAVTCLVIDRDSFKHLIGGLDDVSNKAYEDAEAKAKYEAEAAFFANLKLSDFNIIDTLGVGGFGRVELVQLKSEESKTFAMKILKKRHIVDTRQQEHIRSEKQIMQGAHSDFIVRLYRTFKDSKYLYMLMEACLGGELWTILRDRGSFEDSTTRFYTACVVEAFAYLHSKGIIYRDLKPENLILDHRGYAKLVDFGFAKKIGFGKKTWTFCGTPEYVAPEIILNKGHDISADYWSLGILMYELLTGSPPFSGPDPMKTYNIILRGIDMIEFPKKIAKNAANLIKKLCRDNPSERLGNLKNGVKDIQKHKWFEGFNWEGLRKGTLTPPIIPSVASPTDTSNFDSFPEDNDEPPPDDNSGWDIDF
The settings on record: at 0.1 µM.

In assay [15] the target is T5, cGMP-dependent protein kinase 1 (Homo sapiens). The conditions noted are these: at 1 µM.
For assay [16], the target named is T6, cGMP-dependent protein kinase 2 (Homo sapiens) (UniProt Q13237).
T6 sequence (whole entry): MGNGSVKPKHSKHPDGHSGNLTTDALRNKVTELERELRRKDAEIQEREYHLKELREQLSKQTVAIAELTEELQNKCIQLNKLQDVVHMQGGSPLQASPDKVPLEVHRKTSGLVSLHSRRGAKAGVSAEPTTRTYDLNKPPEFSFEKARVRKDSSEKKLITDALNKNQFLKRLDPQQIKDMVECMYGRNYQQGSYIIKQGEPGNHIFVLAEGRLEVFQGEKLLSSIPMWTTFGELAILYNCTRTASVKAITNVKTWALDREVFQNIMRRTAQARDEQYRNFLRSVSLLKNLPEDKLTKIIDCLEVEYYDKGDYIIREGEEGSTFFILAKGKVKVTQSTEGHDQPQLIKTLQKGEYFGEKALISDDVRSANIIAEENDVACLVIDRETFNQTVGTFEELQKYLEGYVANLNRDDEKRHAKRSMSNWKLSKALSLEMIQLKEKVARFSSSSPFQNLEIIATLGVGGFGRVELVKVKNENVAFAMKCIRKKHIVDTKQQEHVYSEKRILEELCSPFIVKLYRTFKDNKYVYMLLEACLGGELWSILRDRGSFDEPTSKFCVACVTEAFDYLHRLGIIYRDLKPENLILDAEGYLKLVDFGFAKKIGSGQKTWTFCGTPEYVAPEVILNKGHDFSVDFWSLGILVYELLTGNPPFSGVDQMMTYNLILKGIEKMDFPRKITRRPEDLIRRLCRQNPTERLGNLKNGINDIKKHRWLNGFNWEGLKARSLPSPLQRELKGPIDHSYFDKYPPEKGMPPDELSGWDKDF
The settings on record: at 0.1 µM.

The target in assay [17] is T6, cGMP-dependent protein kinase 2 (Homo sapiens). The settings on record: at 1 µM.
Assay [18] has as its target T7, cAMP-dependent protein kinase catalytic subunit PRKX (Homo sapiens) (UniProt P51817).
T7 sequence (whole entry): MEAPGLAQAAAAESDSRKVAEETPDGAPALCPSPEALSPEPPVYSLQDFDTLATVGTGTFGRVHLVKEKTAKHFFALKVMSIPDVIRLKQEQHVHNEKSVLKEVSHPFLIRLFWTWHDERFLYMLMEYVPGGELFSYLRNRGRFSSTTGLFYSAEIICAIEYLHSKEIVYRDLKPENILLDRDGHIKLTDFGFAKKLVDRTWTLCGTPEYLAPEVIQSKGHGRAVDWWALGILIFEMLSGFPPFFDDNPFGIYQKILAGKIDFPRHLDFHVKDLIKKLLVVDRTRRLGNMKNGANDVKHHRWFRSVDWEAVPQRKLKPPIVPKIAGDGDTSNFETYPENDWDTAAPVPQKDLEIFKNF
The conditions noted are these: at 0.1 µM.

Assay [19] has as its target T7, cAMP-dependent protein kinase catalytic subunit PRKX (Homo sapiens). The conditions noted are these: at 1 µM.
Assay [20] deals with Rho-associated protein kinase 1 (Homo sapiens) (UniProt Q13464). The conditions noted are these: at 0.1 µM.
Sequence of Rho-associated protein kinase 1 (Homo sapiens) (Q13464 2-1354 limits assumed): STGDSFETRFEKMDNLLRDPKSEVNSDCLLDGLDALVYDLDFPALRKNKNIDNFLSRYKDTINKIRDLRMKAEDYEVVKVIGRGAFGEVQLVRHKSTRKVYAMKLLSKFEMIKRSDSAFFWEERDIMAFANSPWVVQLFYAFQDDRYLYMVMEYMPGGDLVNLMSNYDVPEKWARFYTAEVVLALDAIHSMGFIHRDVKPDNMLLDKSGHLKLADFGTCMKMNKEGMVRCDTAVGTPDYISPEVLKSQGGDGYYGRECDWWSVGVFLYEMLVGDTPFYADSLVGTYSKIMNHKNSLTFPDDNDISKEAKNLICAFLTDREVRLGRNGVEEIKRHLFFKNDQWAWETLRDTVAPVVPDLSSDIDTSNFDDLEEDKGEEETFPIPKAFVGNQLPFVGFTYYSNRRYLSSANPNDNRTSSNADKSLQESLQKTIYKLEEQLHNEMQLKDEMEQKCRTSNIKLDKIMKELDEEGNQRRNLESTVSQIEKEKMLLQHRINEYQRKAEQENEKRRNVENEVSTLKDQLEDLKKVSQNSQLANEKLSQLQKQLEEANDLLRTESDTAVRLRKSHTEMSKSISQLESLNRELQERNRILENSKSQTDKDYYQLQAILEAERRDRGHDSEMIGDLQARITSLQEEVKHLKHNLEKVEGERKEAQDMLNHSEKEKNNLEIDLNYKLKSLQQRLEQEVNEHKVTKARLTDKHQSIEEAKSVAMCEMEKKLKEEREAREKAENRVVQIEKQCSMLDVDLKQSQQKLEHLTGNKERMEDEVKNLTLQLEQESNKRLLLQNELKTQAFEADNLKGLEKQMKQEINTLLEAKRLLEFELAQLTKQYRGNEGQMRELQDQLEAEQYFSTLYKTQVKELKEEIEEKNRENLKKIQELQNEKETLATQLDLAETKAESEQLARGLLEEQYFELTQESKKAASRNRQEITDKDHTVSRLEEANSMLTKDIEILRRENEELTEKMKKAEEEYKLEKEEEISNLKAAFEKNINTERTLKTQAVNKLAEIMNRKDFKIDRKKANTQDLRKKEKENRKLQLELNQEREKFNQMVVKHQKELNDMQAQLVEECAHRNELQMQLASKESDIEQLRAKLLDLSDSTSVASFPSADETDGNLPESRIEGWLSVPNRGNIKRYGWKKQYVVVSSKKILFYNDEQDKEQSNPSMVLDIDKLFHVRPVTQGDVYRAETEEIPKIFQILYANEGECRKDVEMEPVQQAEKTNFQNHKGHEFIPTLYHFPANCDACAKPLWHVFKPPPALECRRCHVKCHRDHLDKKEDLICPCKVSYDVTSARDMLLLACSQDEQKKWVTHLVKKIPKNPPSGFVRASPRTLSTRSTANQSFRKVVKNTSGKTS

As for `CNC(=O)c1cncc(/C=C/c2c(C)cccc2C)c1`, the inhibition – broadly, the change of the read-out against control, counted positive when it falls – was 0.78% in [1]; -1.41% in assay [2]; -1.56% in [3]; -0.68% in assay [4]; 0.76% in assay [5]; -0.12% in assay [6]. Besides, the inhibition in assay [7] is 1.01%; in assay [8], -2.84%; in [9] it was -2.47%; in assay [10], -2.56%; in [11], -2.22%; in assay [12], -2.33%. The inhibition in [13] was -3.04%; in assay [14], -0.33%; in [15] it was 4.28%; in [16], 0.8%; in [17], 1.58%; in assay [18], 0.26%. Moreover, the inhibition was 0.53% in [19] and -0.35% in assay [20].

As for `CN(C)CCOc1ccc(-c2cc(-c3ccc4c(c3)CCC4=NO)c(-c3ccncc3)o2)cc1`, the inhibition in [1] was 0.02%; in assay [2], -1.87%; in [3] it was -1.84%; in assay [4], -1.06%; in assay [5], -0.42%; in [6], -0.72%. The inhibition is 2.28% in [7]; -0.39% in assay [8]; 0.79% in assay [9]; 0.89% in assay [10]; 1.9% in assay [11]; -0.84% in assay [12]. The inhibition in assay [13] was 0.31%; in assay [14], -1.48%; in assay [15], 3.68%; in assay [16] it was -0.1%; in assay [17] it was 11.2%; in assay [18], -0.21%. In addition, the inhibition is -1.72% in [19] and -1.57% in assay [20].
